Laboratory results: PubChem BioAssay (Tox21)
Several values for one entry are separate records, joined by “and”; a condition that tells them apart may be missing. Identical values can stand only once. Records with an inconclusive call do not appear. Where a call stands in place of a potency, no number is given. Where a structure was tested more than once in an assay, its records may differ in their call. Activity calls are given as the source filed them. Calls come from the whole dose curve; as a rule, active = well fitted activation curve with a large enough effect in the repeat runs; inconclusive = weak or mixed curves; inactive = flat fitted curve, though single readings scatter.
Potency is the fitted concentration of half-maximal effect.

Assay: A CellTox Green Cytotoxicity Assay to monitor cytotoxicity in HEK293 cells - 32 hour (AID 1224881); note: nearly all actives have a fitted effect of over 40% in size
Conditions: CellTox Green fluorescence; series mostly up to 76.8 µM
Text: National Center for Advancing Translational Sciences [NCATS]
NIH Chemical Genomics Center [NCGC]
U.S. Environmental Protection Agency [EPA]
National Institutes of Environmental Health Sciences [NIEHS]
National Toxicology Program [NTP]
Cell-based models are critical for drug discovery. Determining the natural cytotoxic effects resulting from test compounds is an essential research activity. A CellTox Green Cytotoxicity Assay to monitor cytotoxicity in real time of continues cell culture during 40 hours of the compound treatment was used to screen Tox21 10K library compounds in Hek293 cells. CellTox Green Cytotoxicity Assay is a nonlytic, homogeneous, biofluorescent method to measure cytotoxicity in cell culture after experimental manipulation. The assay system uses a proprietary asymmetric cyanine dye that is excluded from viable cells but preferentially stains the dead cell's DNA. […] Viable cells produce no appreciable increases in fluorescence. Therefore, the fluorescence signal produced by the binding interaction with dead cell DNA is proportional to cytotoxicity.
The mixture of Hek293 cell suspension and reagents were dispensed at 600cells/6 ul/well in 1536-well tissue culture treated black solid bottom plates using a Multidrop dispenser. After the assay plates were incubated at a 37 C/5% CO2 incubator for 5 hours, 23 nL of compounds dissolved in DMSO, positive and negative controls was transferred to the assay plate by a pintool work station. The plates were incubated at 37 C for 40 hours. The fluorescence intensity were measured at 0h, 8h, 16h, 24h, 32h and 40h time points using ViewLux plate reader during compound treatment.
With `O=C(O)c1cc(N=Nc2ccc(S(=O)(=O)Nc3ccccn3)cc2)ccc1O` the Potency was “inactive”. In the case of `CC(O)CO` (stereo not given), the Potency is reported as “inactive”. For `O=C(O)/C=C\C(=O)O`, the Potency was “inactive”. For `Nc1ccc(S(=O)(=O)c2ccc(N)cc2)cc1`, the Potency was “inactive”. With `CC(C)(Oc1ccc(C2CC2(Cl)Cl)cc1)C(=O)O` (stereo not given) the Potency was “inactive”. With `NC(N)=O` the Potency was “inactive”. For `O=S(=O)(O)NC1CCCCC1`, the Potency was “inactive”. In the case of `O=C(c1ccccc1)c1ccccc1`, the Potency is reported as “inactive”. With `COc1ccc2[nH]cc(CCNC(C)=O)c2c1` the Potency was “inactive”. For `O=C(O)C(=O)O`, the Potency was “inactive”. With `CC1(C)[C@@H]2CC[C@@]1(C)C(=O)C2` the Potency was “inactive and 8.49 µM (active)”. In the case of `Cc1cn([C@H]2C[C@H](N=[N+]=[N-])[C@@H](CO)O2)c(=O)[nH]c1=O`, the Potency is reported as “inactive”. With `CNC[C@H](O)c1cccc(O)c1` the Potency was “inactive”. For `Nc1ccc(C(=O)O)cc1`, the Potency was “inactive”. In the case of `CCCCOC(=O)CC(CC(=O)OCCCC)(OC(C)=O)C(=O)OCCCC`, the Potency is reported as “inactive”. For `CC(C)[C@@H]1CC[C@@H](C)C[C@H]1O`, the Potency was “inactive”. In the case of `NS(=O)(=O)c1cc(C(=O)O)c(NCc2ccco2)cc1Cl`, the Potency is reported as “inactive”. In the case of `Cn1c(=O)c2[nH]cnc2n(C)c1=O`, the Potency is reported as “inactive”. For `N=C(N)c1ccc(OCCCCCOc2ccc(C(=N)N)cc2)cc1`, the Potency was “inactive”. For `CCCNC(=O)NS(=O)(=O)c1ccc(Cl)cc1`, the Potency was “inactive”. In the case of `O=C(O)CS`, the Potency is reported as “inactive”. For `O=S(=O)(O)c1ccc2cc(O)ccc2c1`, the Potency was “inactive”. With `OCCc1ccccc1` the Potency was “inactive”. For `COc1c2occc2cc2ccc(=O)oc12`, the Potency was “inactive”. For `Cc1ccc(O)cc1`, the Potency was “inactive”. In the case of `O=C(O)CCCCCCCC(=O)O`, the Potency is reported as “inactive”. For `O=C(O)c1cccnc1`, the Potency was “inactive”. In the case of `O=NO`, the Potency is reported as “inactive”. With `OC(Cn1cncn1)(Cn1cncn1)c1ccc(F)cc1F` the Potency was “inactive”. In the case of `O=C(O)CCC(=O)O`, the Potency is reported as “inactive”. For `CCCN(CCC)S(=O)(=O)c1ccc(C(=O)O)cc1`, the Potency was “inactive”. In the case of `c1ccc2[nH]ccc2c1`, the Potency is reported as 6.81 µM (active) and inactive. In the case of `CCCCC(CC)COC(=O)/C=C/c1ccc(OC)cc1` (stereo not given), the Potency is reported as “inactive”. For `CCCC(O)C(CC)CO` (stereo not given), the Potency was “inactive”. For `CC(=O)OCC(COC(C)=O)OC(C)=O`, the Potency was “inactive”. With `CC(=O)Nc1nnc(S(N)(=O)=O)s1` the Potency was “inactive”. In the case of `O=C(O)CCCCC(=O)O`, the Potency is reported as “inactive”. In the case of `CC(O)CN(CCN(CC(C)O)CC(C)O)CC(C)O` (stereo not given), the Potency is reported as “inactive”. In the case of `C1N2CN3CN1CN(C2)C3`, the Potency is reported as “inactive”. In the case of `O=C(O)c1[nH]n(-c2ccc(S(=O)(=O)O)cc2)c(=O)c1N=Nc1ccc(S(=O)(=O)O)cc1`, the Potency is reported as “inactive”.
